The record followed here is PubChem BioAssay (Tox21).

Molecules are shown by their SMILES. Records with an inconclusive call do not appear. Calls of active or inactive are those of the source. The call rests on the fitted dose curve.

A short description of this assay: qHTS assay to identify small molecule agonists of the NFkB signaling pathway - cell viability counter screen (AID 1159515). Further: nearly all actives have a fitted effect of over 55% in size. The following applies: NFkB-bla ME-180 viability, CellTiter-Glo luminescence, 5 h; series mostly up to 61 µM. From the text:
National Center for Advancing Translational Sciences [NCATS]
NIH Chemical Genomics Center [NCGC]
U.S. Environmental Protection Agency [EPA]
National Institutes of Environmental Health Sciences [NIEHS]
National Toxicology Program [NTP]
U.S. Food and Drug Administration [FDA]
Transcription factors and their stimulated target gene expression play pivotal roles across many cellular processes including responses to environmental stimuli. Proper regulation of associated pathways is critical to maintain cell health and function. Constitutive activation of transcription factor pathways has been implicated in tumors as it may block cellular functions such as apoptosis and lead to invasion and metastasis. One important transcription factor that stimulates gene expression in response to cytokines, UV radiation, and other stimuli is nuclear factor-kappa B (NFkB). To measure activation of the NFkB pathway, the CellSensor NFkB-bla ME-180 cell line (Life Technologies, Carlsbad, CA) that stably expresses beta-lactamase reporter gene under the regulation of a NF-kB response element was used. This assay allows measurement of the NFkB pathway activity induced by compounds in a ME-180 cell line. This system quantitates NF-kB activity using a FRET-based assay system where beta-lactamase expression disrupts FRET, allowing for fluorescent measurement of activity. This cell line has been used to screen the Tox21 10K compound library and to identify compounds that induce the NFkB pathway activity. The cytotoxicity of the Tox21 compound library against the NFkB-bla ME-180 cell line was tested in parallel by measuring cell viability using the CellTiter-Glo assay in the same wells.
Tox21 Assay Protocol Summary:
NFkB-bla ME-180 cells were dispensed at 2,000 cells/6 uL of assay medium per well into black wall/clear-bottom 1536-well plates using a Multidrop Combi (ThermoFisher Scientific, Waltham, MA) dispenser. After the assay plates were incubated at 37 C and 5% CO2 for an overnight, 23 nL of compounds dissolved in DMSO, positive controls or DMSO only was transferred to the assay plate by a Pintool station (Kalypsys, San Diego, CA). The assay plates were incubated at 37 C and 5% CO2 for 5 hr. One uL of LiveBLAzer B/G FRET substrate (Life Technologies) was added using a Flying Reagent Dispenser (Aurora Discovery, San Diego, CA) and the plates were incubated at room temperature for 1.5 hr. Fluorescence intensity (405 nm excitation, 460 nm and 530 nm emissions) was measured using an Envision plate reader (PerkinElmer, Shelton, CT). For cytotoxicity, 3 ul/well of CellTiter-Glo reagent was added into the assay plates using an FRD. After 30 min incubation at room temperature, the luminescence intensity was measured using a ViewLux plate reader (PerkinElmer).
On to `NC(=S)NNC(N)=S`, for which the call was inactive.
As for `O=C(O)c1ccccc1C(=O)O`, the entry is “inactive”.
With `O=C1c2ccccc2CCc2ccccc21`, the molecule was called inactive.
On to `COC(=O)c1cccnc1`, for which the molecule was called inactive.
As to `CC(C)(Oc1ccc(CCNC(=O)c2ccc(Cl)cc2)cc1)C(=O)O`, the molecule was classed as inactive.
Turning to `CC(C)OP(=O)(CP(=O)(OC(C)C)OC(C)C)OC(C)C`, the call was inactive.
Consider `CSc1ccc(Cl)cc1`, for which the call was inactive.
`Clc1ccccn1`: the molecule was classed as inactive.
With `N#Cc1ccccc1`, the molecule was called inactive.
For the molecule `O=C(O)CCCCCCCCC(=O)O`, the outcome was inactive.
Consider `CC(=O)OCCOC(C)=O`, for which the result was inactive.
On to `CC(C)OC(=O)COc1ccc(Cl)cc1Cl`, for which the molecule was classed as inactive.
The value for `CC(=O)CC(C)(C)O` was “inactive”; that for `CCCCCCCCCCCCCCCCO` was “inactive”; that for `CN1C(=O)CC[C@H]1c1cccnc1` was “inactive”.
For `CC(C)CC(C)O` (stereo not given), the result was inactive.
Regarding `Nc1nc(N)nc(-c2ccccc2)n1`, the molecule was classed as inactive.
Regarding `O=C(O)c1cc2ccccc2cc1O`, the outcome was inactive.
Take `O=C1C(c2[nH]c3ccccc3c2O)=Nc2ccccc21`: the result was inactive.
As for `C=Cc1ccc(C)cc1`, the entry is “inactive”.
Turning to `COc1cc(OC)c(C(=O)CCCN2CCCC2)c(OC)c1`, the outcome was inactive.
`C=CC(C)CCCC(C)(C)O` (stereo not given): the result was inactive.
Take `CC1(C)S[C@@H]2[C@H](NC(=O)COc3ccccc3)C(=O)N2[C@H]1C(=O)O`: the result was inactive.
For `COc1ccccc1OCC(O)CO` (stereo not given), the molecule was called inactive.
Take `C=CC[N+](C)(C)CC=C`: the outcome was inactive.
For the molecule `CCO[Si](CCC#N)(OCC)OCC`, the molecule was classed as inactive.
As for `CC(C)(C)c1cc(Cc2cc(C(C)(C)C)c(O)c(C(C)(C)C)c2)cc(C(C)(C)C)c1O`, the outcome was inactive.
Consider `O=S(=O)(O)c1ccc(N=Nc2c(O)ccc3cc(S(=O)(=O)O)ccc23)cc1`, for which the outcome was inactive.
For the molecule `C[C@]12CCC(=O)C=C1CC[C@@H]1[C@@H]2[C@@H](O)C[C@@]2(C)[C@H]1CC[C@]2(O)C(=O)CO`, the outcome was inactive.
As for `C=CCCCCCCCCC(=O)O`, the entry is “inactive”.
Turning to `O=C(O)c1ccc(S(=O)(=O)N(Cl)Cl)cc1`, the molecule was called inactive.
On to `C[Si]1(C)O[Si](C)(C)O[Si](C)(C)O[Si](C)(C)O1`, for which the molecule was classed as inactive.
As to `CN(C)c1ccc(Cc2ccc(N(C)C)cc2)cc1`, the molecule was classed as inactive.
Turning to `CC(=O)CCC=C(C)C`, the call was inactive.
As to `C[C@]12CC[C@@H]3c4ccc(O)cc4CC[C@H]3[C@@H]1C[C@@H](O)[C@@H]2O`, the molecule was classed as inactive.
As for `CC(CCl)OP(=O)(OC(C)CCl)OC(C)CCl` (stereo not given), the outcome was inactive.
Take `CCc1ccccc1CC`: the outcome was inactive.
With `CC(=O)OCc1ccco1`, the molecule was classed as inactive.
The value for `CC(=O)Oc1ccc(C)cc1` was “inactive”; that for `CCCCCC(=O)O` was “inactive”.
